# Compound activity deposited in PubChem by National Center for Advancing Translational Sciences (NCATS).
# Only some compounds are listed: those with a hit (about 7.5% of all), similar ones and a draw of the others.
# Rab9 prom act: qHTS Assay for Rab9 Promoter Activators. AID 485297, 2010. Huh7 Rab9 promoter-luciferase reporter, luminescence, 24 h. Potency, µM (series often up to 9.22 µM), for inactives: at the highest dose activation, negative = inhibition, most hits filed as activators. hit rate 2.8% among 320,000; further: % of control where 0% means no effect; nearly all actives have a fitted effect of over 60% in size
#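 Huh7 cells stably carrying Rab9 promoter–luciferase reporter, plated 1500 cells/well, compound added after 2 h and incubated 24 h at 37 °C; luciferase luminescence then read after 10 min with detection reagent.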
# ELG1 genotoxic: qHTS screen for small molecules that induce genotoxicity in human embryonic kidney (HEK293T) cells expressing luciferase-tagged ELG1; Potency, µM (series often up to 46 µM), inactives show top-dose activity change, positive = activation, hits mostly activators; HEK293T ELG1-luciferase reporter, luminescence, 16 h; hit rate 1.3% among 330,000; further: % of control where 0% means no effect; nearly all actives have a fitted effect of over 60% in size
#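 Cells (2,000/well) expressing the ELG1-luciferase fusion are dosed by pin tool and kept 16 hr at 37 °C, 5% CO2. Signal comes from ONE-Glo luciferase reagent after 30 min at room temperature.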
# Luc counter: Counterscreen for Luciferase (Kinase-Glo TM) Inhibition. Luciferin 4-monooxygenase (Photuris pensylvanica), Q27757. Kinase-Glo luciferase, ATP luminescence, 8 min. Potency, µM (titrated, usually from 38.3 µM), for the others: at the top dose activity change, negative = inhibition, actives largely listed as inhibitors. hit rate 0.28% among 200,000; further: on the % scale 0 is the no-effect control and ±100 the full control effect; nearly all actives have a fitted effect of over 60% in size
#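 Compound is pinned into ATP-containing buffer (10 uM ATP, imidazole pH 7.2, 7 mM MgCl2). Kinase-Glo luciferase reagent is then added. Light output is recorded following an 8-min room-temperature incubation.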
# NPC1 promoter act: qHTS Assay for NPC1 Promoter Activators. Huh7 NPC1 promoter luciferase reporter, 24 h. Potency, µM (series often up to 9.22 µM), without a hit: top-dose activation, most hits filed as activators. hit rate 2.4% among 320,000; further: % of control where 0% means no effect; nearly all actives have a fitted effect of over 60% in size
#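 Luminescence read-out of NPC1 promoter-driven luciferase in stably transfected Huh7 cells; compounds delivered in DMSO and left 24 h at 37C, 5% CO2, qHTS titration format.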
# SMN2 splice up: qHTS Assay for Enhancers of SMN2 Splice Variant Expression; hit rate 2.8% among 210,000; Potency, µM (doses to about 46.1 µM), without a hit: top-dose activity change, positive = activation, hits mostly activators; AID 1458, 2008; HEK293 SMN2-luciferase splicing reporter, luminescence, 30-36 h; further: % of control where 0% means no effect; nearly all actives have a fitted effect of over 55% in size
#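 HEK293 cells carry an SMN2 […]–luciferase reporter in which exon 7 inclusion puts luciferase in frame. Cells were plated 10-12 h before compound addition, then incubated 30-36 h at 37C. ONE-Glo luminescence was read; sodium butyrate at 4.5 mM final served as control.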
# FLuc modulator: qHTS profiling assay for firefly luciferase inhibitor/activator using purifed enzyme and Km concentrations of substrates (counterscreen for miR-21 project). Luciferin 4-monooxygenase (Photinus pyralis), P08659. purified FLuc, Km substrates, luminescence inhibition. Potency, µM (titrated, usually from 57.5 µM), for inactives: top-dose activity change, negative = inhibition, most hits filed as inhibitors. hit rate 6.9% among 360,000. AID 588342, 2011;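 further: plate controls were vehicle for no effect and reference inhibitor for full effect; nearly all actives have a fitted effect of over 55% in size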
# Target sequence (P08659 whole entry, looked up): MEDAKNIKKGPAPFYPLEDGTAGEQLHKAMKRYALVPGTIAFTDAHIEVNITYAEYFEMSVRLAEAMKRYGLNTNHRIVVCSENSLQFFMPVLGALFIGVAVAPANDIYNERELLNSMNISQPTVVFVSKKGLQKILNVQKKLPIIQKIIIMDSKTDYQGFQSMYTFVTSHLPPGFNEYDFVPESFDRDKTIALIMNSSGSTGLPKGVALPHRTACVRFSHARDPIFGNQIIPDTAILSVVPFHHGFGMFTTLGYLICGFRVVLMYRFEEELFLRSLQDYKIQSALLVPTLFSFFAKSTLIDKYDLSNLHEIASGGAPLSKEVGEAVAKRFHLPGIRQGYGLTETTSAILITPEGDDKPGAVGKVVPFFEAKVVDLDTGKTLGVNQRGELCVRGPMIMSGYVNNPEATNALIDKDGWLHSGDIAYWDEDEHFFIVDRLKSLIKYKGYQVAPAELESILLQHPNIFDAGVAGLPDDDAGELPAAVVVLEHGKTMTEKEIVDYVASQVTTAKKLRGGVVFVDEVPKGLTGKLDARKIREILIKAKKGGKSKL
#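 Purified P. pyralis luciferase (10nM final) with 10uM D-luciferin and 10uM ATP (Km levels) in 50mM Tris acetate pH 7.5, 10mM Mg acetate, 0.01% Tween-20, 0.05% BSA; qHTS 6-point titration, ~60 µM downward; luminescence read.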
# The depositor's hits bear a star; ? = inconclusive; . = no result shown; [ ] = remark or other dose. The call rests on the fitted dose curve; in most records, active means well fitted curve in the direction sought with a large enough effect; inconclusive means small, poorly fitted or top-dose-only effect, or another doubt; inactive means no such curve, though single readings can be large; an effect the other way counts as inactive or inconclusive. Potency means the concentration at half of the fitted maximal effect.
SMILES,Rab9 prom act,ELG1 genotoxic,Luc counter,NPC1 promoter act,SMN2 splice up,FLuc modulator
COc1ccccc1OCCn1c(SCC(=O)O)nc2ccccc21,6%,1%,.,-2%,.,2%
O=C(COC(=O)C1CC1)Nc1ccc(N=Nc2ccccc2)cc1,0.63µM*,21µM*,-5%,3.5µM*,6.3µM*,?
Cc1cc(C)cc(C(=O)Nc2nnc(SCC(=O)N3CCCc4ccccc43)s2)c1,1%,2%,5%,-2%,3%,?
O=C1NC(=O)/C(=C\c2ccc(Oc3cnccn3)cc2)S1,2.8µM*,?,0%,?,?,13µM*
O=C(N/N=C/c1ccccn1)c1cc(C2CC2)[nH]n1,1.6µM*,18µM*,-6%,?,?,19µM*
CC(=O)c1sc(N/N=C\c2ccc(N(C)C)cc2)nc1C,2.5µM*,4.6µM*,.,1.3µM*,.,1.3µM*
CCN1CCN(C(=O)c2cc3c(s2)-c2c(C)cccc2OC3)CC1,4µM*,?,.,?,.,11µM*
CCCCN(C)CCCNC(=O)Cn1ncc2c3ccccc3n(Cc3ccccc3F)c2c1=O,.,.,.,.,1%,-5%
COCCn1c(C)cc(C2=NNC(=Nc3ccccc3)SC2)c1C,0.4µM*,?,-3%,0.35µM*,?,0.76µM*
COc1ccc(S(=O)(=O)N/N=C\c2ccc3c(c2)OCO3)c(OC)c1,-13%,1%,.,-12%,.,-9%
O=C(/C=C\Nc1ccc(Br)cc1)c1cccnc1,1.3µM*,21µM*,-14%,1.8µM*,.,0.95µM*
Cc1ccc(C(=O)Nc2ccc3c(c2)ncn3C)cc1,4µM*,?,1%,3.2µM*,2.5µM*,-3%[2.3 µM]
COc1cc(OC)c(NC(=O)c2ccccc2F)cc1Cl,14%,3%,-1%,6%,13%,?
COc1ccc(-c2nc3ccccc3o2)cc1NC(=O)C(C)(C)Oc1ccc(Br)cc1,.,.,.,.,-6%,-5%
O=C(CCSc1ccc(Cl)cc1)NC1CCCC1,2%,-1%,.,-2%,.,-2%
COc1ccccc1/C=C/C(=O)OCC(=O)Nc1ccc2c(c1)OCCO2,-5%,2%,.,0%,.,.
Cc1cc(Cl)ccc1Oc1ncc(-c2ccc(Cl)cc2)cn1,-5%,-7%,0%,-6%,-24%,-16%
CCOc1ccc(C(=O)Nc2ccc(C(=O)OCc3cc(=O)n4c(C)csc4n3)cc2)cc1,.,.,.,.,.,-10%
Clc1ncccc1-c1nnn(-c2ccccc2Br)n1,25%,?,.,23%,.,17µM*
O=[N+]([O-])c1cccc(CSc2nnc(Cc3ccccc3)n2-c2ccc(F)cc2)c1,1%,-7%,1%,-2%,-7%,3%
CCCC(=O)Nc1ccc2nn(-c3ccc(CC)cc3)nc2c1,.,.,.,.,14%,?
C/C(=N\Nc1nnc(-c2ccccc2)c(-c2ccccc2)n1)c1cccc([N+](=O)[O-])c1,0%,21µM*,-7%,29%,8%,13µM*
O=C(Nc1ccc2nc(-c3cccnc3)[nH]c2c1)c1ccco1,-4%,-1%,2%,-3%,11%,?
CC1CCc2c(sc3ncnc(NS(=O)(=O)c4cccs4)c23)C1 (stereo unspecified),2%,0%,-1%,-3%,5%,15µM*
Cc1ccc2cccc(S(=O)(=O)Nc3ccc4c(c3)OCO4)c2n1,-3%,5%,0%,-2%,7.1µM*,2%
SMILES,Rab9 prom act,ELG1 genotoxic,Luc counter,NPC1 promoter act,SMN2 splice up,FLuc modulator
Cc1c(C(=O)N2CCc3ccccc3C2)oc2ccccc12,22%,15%,.,?,.,24µM*
COc1ccc(/C=N/Nc2cc(C)nc(N3CCOCC3)n2)cc1,19%,3%,.,12%,.,2.4µM*
Cc1ccc(-c2nnc(Nc3ccc(S(N)(=O)=O)cc3)c3ccccc23)cc1S(=O)(=O)N1CCOCC1,.,.,.,.,-5%,0%
O=C(CN1CCCN(Cc2ccccc2F)S1(=O)=O)Nc1ccc(F)c(Cl)c1,.,.,.,.,.,-11%
Cc1ccc(C)c(Nc2cc(C(=O)NC3CCCCC3)c3ccccc3n2)c1,.,.,.,.,5%,-4%
Cc1cccc(CCNC(=O)c2ccc(CSCc3cccc(Cl)c3)o2)c1,.,.,.,.,.,-20%
COc1ccc(CC(=O)N/N=C/c2ccc(Cl)s2)cc1OC,-1%[1.84 µM],-10%,.,0%,.,-16%
COc1cccc(C(=O)NC(=O)Nc2cc(C)[nH]n2)c1,1.6µM*,?,.,2µM*,.,9.5µM*
CCn1nccc1C(=O)Nc1ccc(Cl)cn1,27%,?,?,26%,20%,?
O=C(c1cc(-c2ccc(Cl)cc2)nc2ccccc12)N1CCOCC1,6%,-13%,.,1%,.,19µM*
COc1ccc(NC(=O)c2ccc3c(c2)OCO3)cc1Cl,1.4µM*,?,-10%,0.89µM*,14µM*,1.9µM*
Cc1ccc2c(c1)C(=NC1CCCCC1)c1cc3ccccc3nc1-2,?,?,-1%,11%,2.8µM*,15µM*
CC(CCO)Nc1nc2c(c(=O)n(C)c(=O)n2C)n1Cc1ccc(Br)cc1 (stereo unspecified),.,.,.,.,1%,-3%
Cn1c(COc2ccccc2Br)nc2ccccc21,?,10µM*,.,2.5µM*,.,6.7µM*
Cc1cc(C(=O)COc2ccc(F)cc2Br)c(C)n1C1CC1,?,0%,.,17%,.,11µM*
Brc1ccc(Nc2c3c(nc4nncn24)CCC3)cc1,.,.,.,.,2%,-5%
CC(C)(C)C(=O)OCc1nc(-c2ccc(Cl)cc2)cs1,4.5µM*,?,.,3.5µM*,.,1.2µM*
CCOc1ccccc1N(C)C(=O)c1cc(S(=O)(=O)NCc2ccc(C)cc2)ccc1F,.,.,.,.,.,-3%
CC(C)OC(=O)CN1C(=O)S/C(=C/c2ccc(N3CCCCC3)o2)C1=O,-3%,28%,-6%,1%,-10%,21µM*
Cc1nc(/N=C(\N)NC(=O)c2ccccc2)nc2ccccc12,?,5%,4%,23%,18µM*,?
O=C1C2CC(O)CN2C(=S)N1Cc1ccccc1 (stereo unspecified),-3%,0%,.,-1%,.,0%
Cc1ccc2oc(Nc3nc(C)cc(C)n3)nc2c1,3.2µM*,9%,5%,?,4%,?
Clc1ccc(-c2cc(-c3ccccc3)on2)cc1,1.3µM*,?,.,1.4µM*,.,0.85µM*
